# Results: PubChem BioAssay (NCATS)
# Values joined by “and” are separate entries in the source; they are usually repeats but may differ in a detail not shown here. Identical values can stand only once. Inconclusive results are not listed. Where a call stands in place of a potency, no number is given. A number with no mark means an inactive call. Active and inactive are the calls of the source. Calls come from the whole dose curve; as a rule, active = well fitted curve in the direction sought with a large enough effect; inconclusive = small, poorly fitted or top-dose-only effect, or another doubt; inactive = no such curve, though single readings can be large; an effect the other way counts as inactive or inconclusive.
# Legend:
# [1] = biological target: Cellular tumor antigen p53 (Homo sapiens) (UniProt P04637); assay: Primary qHTS for small molecule compounds that upregulate eGFP-tagged delta133p53alpha (in N-terminal) cells. (AID 2060322); conditions: NCI-H358 eGFP-delta133p53alpha fluorescence, 24 h; activation: active compounds read high; note: nearly all actives have a fitted effect of over 75% in size; note: potency is the fitted concentration of half-maximal effect;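 for activation: cells pre-induced with doxycycline then dosed without doxycycline; series mostly up to about 56 µM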
# Summary of the method: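 NCI-H358 cells pre-induced 24 h with 10 ng/ml doxycycline for eGFP-delta133p53alpha, plated dox-free and exposed 24 h at 37C to titrated compounds. Fixed, Hoechst-stained; gated GFP peak intensity by laser scanning cytometry, normalized to DMSO (0%) and 57.5 uM 5-azacytidine (100%).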
# [2] = biological target: Aldehyde dehydrogenase, mitochondrial (Homo sapiens) (UniProt P05091); assay: qHTS for Inhibitors of the Aldehyde Dehydrogenase Family (ALDH2) Primary screen (AID 2061308); note: nearly all actives have a fitted effect of over 55% in size
# [3] = biological target: Retinaldehyde dehydrogenase 3 (Homo sapiens) (UniProt P47895); assay: qHTS for Inhibitors of the Aldehyde Dehydrogenase Family (ALDH1A3) Primary screen (AID 2061315)
# [4] = BET inhibitor-based combinations targeting novel dependencies in MECOM-rearranged (r) AML: SET-2 cell line (AID 2202231); conditions: SET-2 AML cells viability, CellTiter-Glo luminescence, 48 h; viability: active compounds read low, concentration not given here; note: nearly all actives have a fitted effect of over 35% in size; note: potency is the fitted concentration of half-maximal effect
# Summary of the method: (§1)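 Here, 11-point titrations of each agent were applied to 500 seeded cells and incubated 48 hr; CellTiter-Glo signal, scaled against DMSO and empty wells, was integrated as AUC, then Z-scored within the individual line.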
# [5] = BET inhibitor-based combinations targeting novel dependencies in MECOM-rearranged (r) AML: UCSD-AML1 cell line (AID 2202235); note: nearly all actives have a fitted effect of over 40% in size; note: potency is the fitted concentration of half-maximal effect
# Summary of the method: (§2)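 Normalized to DMSO and empty-well controls, the luminescence data from CellTiter-Glo after 48 hr drug exposure were fitted across 11 concentrations. Reported metrics are area under the dose-response curve and its Z-transformed form.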
# [6] = BET inhibitor-based combinations targeting novel dependencies in MECOM-rearranged (r) AML: HNT-34 cell line (AID 2202234); note: nearly all actives have a fitted effect of over 35% in size; note: potency is the fitted concentration of half-maximal effect
# Summary of the method: as §2
# [7] = BET inhibitor-based combinations targeting novel dependencies in MECOM-rearranged (r) AML: AML-191 cell line (AID 2202236; note: nearly all actives have a fitted effect of over 35% in size; note: potency is the fitted concentration of half-maximal effect)
# Summary of the method: as §1
# [8] = BET inhibitor-based combinations targeting novel dependencies in MECOM-rearranged (r) AML: AML-194 cell line (AID 2202237; note: nearly all actives have a fitted effect of over 40% in size; note: potency is the fitted concentration of half-maximal effect)
# Summary of the method: as §1
# [9] = BET inhibitor-based combinations targeting novel dependencies in MECOM-rearranged (r) AML: MV-4-11 cell line (AID 2202233); note: nearly all actives have a fitted effect of over 45% in size; note: potency is the fitted concentration of half-maximal effect
# Summary of the method: as §2
# Cellular tumor antigen p53 (Homo sapiens), sequence (P04637 whole entry, looked up): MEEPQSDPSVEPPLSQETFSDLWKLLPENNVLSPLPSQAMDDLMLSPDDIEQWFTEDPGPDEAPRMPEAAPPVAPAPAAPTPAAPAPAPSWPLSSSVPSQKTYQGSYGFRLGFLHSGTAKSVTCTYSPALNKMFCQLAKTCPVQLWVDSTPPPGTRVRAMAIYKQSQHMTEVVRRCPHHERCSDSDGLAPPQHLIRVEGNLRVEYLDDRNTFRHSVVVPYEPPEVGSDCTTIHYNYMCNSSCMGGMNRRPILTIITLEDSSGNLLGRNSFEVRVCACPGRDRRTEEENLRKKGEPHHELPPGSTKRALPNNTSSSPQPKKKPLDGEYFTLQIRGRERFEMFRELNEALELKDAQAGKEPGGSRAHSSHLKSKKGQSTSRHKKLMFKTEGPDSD
SMILES,activation [1],Potency [2],Potency [3],viability [4] [%],Potency [5],Potency [6],Potency [7],Potency [8],Potency [9],Potency [4],Potency [1]
Cc1c(NC(=O)c2cc(C(N)=O)nc3cc(F)ccc23)c(C(F)(F)F)nn1Cc1ccc(C#N)cc1,14.3%,inactive,inactive,101,inactive,,,,,,
O=C(O)CCCc1c[nH]c2ccccc12,-8.68% and -9%,inactive,inactive,116,inactive,inactive,inactive,inactive,,,
CNc1nc(Nc2cnn([C@H]3CCN(C4COC4)C[C@@H]3F)c2Cl)ncc1C(F)(F)F,-10.7% and -17.9%,inactive,inactive,94.3,,,16.6 µM (active),inactive,1.32 µM (active),,
O=C1CCCC2=C1C(c1[nH]ncc1Cl)N=C(Nc1nc3ccccc3o1)N2 (stereo not drawn),-17.4% and 19.7%,inactive,inactive,78.9,,,16.6 µM (active),inactive,10.5 µM (active),,
CN1CCN(c2ccc(-c3cccc(CN4CCOCC4)c3)cc2NC(=O)c2c[nH]c(=O)cc2C(F)(F)F)CC1,-14.5%,inactive,inactive,120,inactive,inactive,inactive,inactive,,,
CN(C)C(=O)c1ccc(S(=O)(=O)c2ccc(NC(=O)[C@@](C)(O)C(F)(F)F)c(Cl)c2)cc1,17.9% and -11.6%,inactive,inactive,,inactive,,,,4.68 µM (active),7.42 µM (active),
Cc1n[nH]c(C)c1Cc1sc2c(c1C(=O)N1C[C@H](O)CO1)c(=O)n(C)c(=O)n2CC(C)C,19.3% and -2.33%,inactive,inactive,111,,inactive,inactive,inactive,inactive,,
Cn1ncnc1[C@H]1c2n[nH]c(=O)c3cc(F)cc(c23)N[C@@H]1c1ccc(F)cc1,-4.3% and 20.1%,inactive,inactive,,,0.166 µM (active),1.86 µM (active),1.86 µM (active),0.0332 µM (active),3.72 µM (active),
O=C(NOCC(O)CO)c1ccc(F)c(F)c1Nc1ccc(I)cc1F (stereo not drawn),0.955%,inactive,inactive,80.7,,0.209 µM (active),,,,,
Cc1cc(CS(=O)(=O)c2ccccc2)cc(OCc2ccc(CN3CCC[C@@H]3CO)cc2)c1,3.67%,inactive,inactive,87.8,,,,18.6 µM (active),10.5 µM (active),,
O=C(O)c1ccc(CCCc2ccc(OCCc3ccc(F)cc3)cc2)o1,-3.57%,inactive,inactive,,inactive,inactive,inactive,inactive,,20.9 µM (active),
O=c1[nH]c(-c2ccc(C(F)(F)F)cc2)nc2c1CSCC2,25.7% and -15.7%,inactive,inactive,95.3,inactive,inactive,inactive,,,,
Cc1cccc(CC(=O)N2CCc3c2ccc(-c2cn(C)c4ncnc(N)c24)c3F)n1,0.893%,inactive,inactive,,,4.17 µM (active),,,,5.9 µM (active),
COc1cc2ncnc(Oc3cccc(NC(=O)Nc4cc(C(C)(C)C(F)(F)F)on4)c3)c2cc1OC,,inactive,inactive,104,,0.209 µM (active),,inactive,0.662 µM (active),,23.9 µM (active)
CS(=O)(=O)N(Cc1ccco1)CC(O)Cn1c2ccccc2c2ccccc21 (stereo not drawn),-2.66%,inactive,inactive,98.8,inactive,inactive,inactive,inactive,,,
Cc1cncc2cccc(S(=O)(=O)N3CCCN(C(=O)CN)C[C@@H]3C)c12,-16.4% and -8.59%,inactive,inactive,91.2,4.17 µM (active),,,,,,
CC(C)[C@H](CO)Nc1nc(Nc2ccc(C(=O)O)c(Cl)c2)c2ncn(C(C)C)c2n1,6.33%,inactive,inactive,109,inactive,inactive,inactive,inactive,,,
Cn1cnc(-c2cc3nccc(Oc4ccc(NC(=S)NC(=O)Cc5ccccc5)cc4F)c3s2)c1,-7.76% and 19.6%,inactive,inactive,78.9,,3.72 µM (active),,,,,
CCc1cc2c(cc1N1CCC(N3CCOCC3)CC1)C(C)(C)c1[nH]c3cc(C#N)ccc3c1C2=O,46.2%,inactive,inactive,88.5,inactive,,,,,,
CN(C)CCOc1cc(-c2cn[nH]c2)ccc1NC(=O)C1COc2ccccc2O1 (stereo not drawn),-38.5% and -11.6%,inactive,inactive,92.6,inactive,inactive,5.9 µM (active),,,,
